Measurements reported in PubChem BioAssay AID1159580 (chemical genetic matrix, 2015).
Values joined by “and” are separate entries in the source; they are usually repeats but may differ in a detail not shown here. Equal entries are not always repeated. Out of some 5,500 compounds screened, about 2,000 (36%) were called active. About 18% were inconclusive and are not listed. No stated cut-off is given here; in the data, active means normalized growth mostly below about 0.91 (no sharp cut-off); inconclusive means no clear call, values can overlap the other calls; inactive means mostly above about 0.92. The list shows a part of the results.

Assay: chemical genetic growth profiling, strain panel (AID 1159580);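 further: tested at 20 µM; growth read once vehicle control cultures reached saturation at 30 °C; 1 = growth at the plate median or of vehicle wells; lower values mean less growth of the strain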
Details: S. cerevisiae deletion strains, growth OD

Measured: normalized growth

C/C=C/CC(C)C(O)C1C(=O)NC(CC)C(=O)N(C)CC(=O)N(C)C(CC(C)C)C(=O)NC(C(C)C)C(=O)N(C)C(CC(C)C)C(=O)NC(C)C(=O)NC(C)C(=O)N(C)C(CC(C)C)C(=O)N(C)C(CC(C)C)C(=O)N(C)C(C(C)C)C(=O)N1C (stereo not given)
inactive: locus YAL013W, strain DEP1, active compounds read low 0.998 | locus YAL021C, strain ccr4, active compounds read low 1.02 | locus YAL026C, strain drs2, active compounds read low 1 | locus YAL030W, strain snc1, active compounds read low 1.02 | locus YAL040C, strain CLN3, active compounds read low 1.04 | locus YBL061C, strain skt5, active compounds read low 1.01 | locus YBR009C, strain hhf1, active compounds read low 1.01 | locus YBR021W, strain FUR4, active compounds read low 1.02 | locus YBR023C, strain chs3, active compounds read low 1.01 | locus YBR171W, strain sec66, active compounds read low 1.01 | locus YBR229C, strain ROT2, active compounds read low 0.972 | locus YBR231C, strain swc5, active compounds read low 1.02 | locus YBR279W, strain paf1, active compounds read low 1.02 | locus YCL011C, strain gbp2, active compounds read low 1.01 | locus YCL016C, strain dcc1, active compounds read low 0.996 | locus YCL029C, strain bik1, active compounds read low 1.01 | locus YCL061C, strain MRC1 (second series), active compounds read low 0.983 | locus YCL061C, strain MRC1, active compounds read low 1.02 | locus YCL069W, strain vba3, active compounds read low 1.02 | locus YCR088W, strain abp1, active compounds read low 1.02 | locus YDL005C, strain med2, active compounds read low 1.01 | locus YDL035C, strain GPR1, active compounds read low 0.979 | locus YDL040C, strain nat1, active compounds read low 1.01 | locus YDL074C, strain BRE1, active compounds read low 0.937 | locus YDL101C, strain DUN1, active compounds read low 0.988 | locus YDL134C, strain PPH21, active compounds read low 0.983 | locus YDL192W, strain arf1, active compounds read low 1 | locus YDR001C, strain nth1, active compounds read low 1.01 | locus YDR069C, strain doa4, active compounds read low 1.03 | locus YDR101C, strain arx1, active compounds read low 1.02 | locus YDR150W, strain NUM1, active compounds read low 0.996 | locus YDR159W, strain sac3, active compounds read low 0.993 | locus YDR162C, strain NBP2, active compounds read low 0.952 | locus YDR195W, strain ref2 1.01 | locus YDR297W, strain sur2, active compounds read low 1.02 | locus YDR318W, strain mcm21, active compounds read low 1.03 | locus YDR334W, strain swr1, active compounds read low 1.02 | locus YDR335W, strain msn5, active compounds read low 1.02 | locus YDR388W, active compounds read low 1.03 | locus YDR392W, strain spt3, active compounds read low 0.873 | locus YDR502C, strain sam2, active compounds read low 1.01 | locus YEL003W, strain gim4, active compounds read low 1.02 | locus YEL037C, strain rad23, active compounds read low 1.06 | locus YEL061C, strain CIN8 (second series), active compounds read low 1 | locus YEL061C, strain CIN8, active compounds read low 0.996 | locus YER002W, strain NOP16, active compounds read low 0.966 | locus YER015W, strain faa2, active compounds read low 1.02 | locus YER016W, strain bim1, active compounds read low 1.02 | locus YER110C, active compounds read low 1.02 | locus YER111C, strain swi4, active compounds read low 0.99 | locus YER155C, strain BEM2 (second series), active compounds read low 0.952 | locus YER155C, strain BEM2, active compounds read low 1.03 | locus YER167W, strain BCK2, active compounds read low 1.03 | locus YFR010W, strain ubp6, active compounds read low 1 | locus YGL078C, strain dbp3, active compounds read low 1.02 | locus YGL086W, strain mad1, active compounds read low 1.02 | locus YGL167C, strain pmr1, active compounds read low 1.03 | locus YGL173C, strain kem1, active compounds read low 1.02 | locus YGL227W, strain vid30, active compounds read low 1.02 | locus YGL240W, strain doc1, active compounds read low 0.978 | locus YGL248W, strain PDE1, active compounds read low 0.985 | locus YGL253W, strain hxk2, active compounds read low 1.02 | locus YGR078C, strain PAC10, active compounds read low 0.964 and 1.01 | locus YGR135W, strain pre9, active compounds read low 0.991 | locus YGR229C, strain SMI1, active compounds read low 0.937 and 1.01 | locus YGR252W, strain gcn5, active compounds read low 0.913 | locus YHR013C, strain ard1, active compounds read low 1.03 | locus YHR027C, strain rpn1, active compounds read low 1.03 | locus YHR030C, strain SLT2, active compounds read low 1.02 and 0.977 | locus YHR079C, strain IRE1 (second series), active compounds read low 1.03 | locus YHR079C, strain IRE1, active compounds read low 0.991 | locus YHR094C, strain hxt1, active compounds read low 1.02 | locus YHR129C, strain ARP1, active compounds read low 1.01 | locus YHR142W, strain chs7, active compounds read low 1.02 | locus YHR200W, strain rpn10, active compounds read low 1.02 | locus YIL066C, strain RNR3, active compounds read low 0.986 | locus YIL073C, strain SPO22, active compounds read low 1.02 | locus YIL125W, strain kgd1, active compounds read low 1 | locus YIR030C, strain dcg1, active compounds read low 1.02 | locus YJL092W, strain hpr5, active compounds read low 1.02 | locus YJL095W, strain BCK1 (second series), active compounds read low 1.03 | locus YJL095W, strain BCK1, active compounds read low 0.908 and 0.989 | locus YJL115W, strain asf1, active compounds read low 1.02 | locus YJL129C, strain trk1, active compounds read low 1.08 | locus YJL134W, strain LCB3, active compounds read low 1 | locus YJL154C, strain vps35, active compounds read low 1.01 | locus YJL164C, strain tpk1, active compounds read low 1.04 | locus YJL166W, strain qcr8, active compounds read low 1.02 | locus YJL168C, strain set2, active compounds read low 1.03 | locus YJL187C, strain SWE1 (second series), active compounds read low 0.968 | locus YJL187C, strain SWE1, active compounds read low 1.02 | locus YJR043C, strain POL32, active compounds read low 1 | locus YJR066W, strain TOR1, active compounds read low 0.959
active: locus YDL185W, strain tfp1, active compounds read low 0.358 | locus YDR137W, strain rgp1, active compounds read low 0.637
